# Bioassay records as filed in PubChem BioAssay.
# ELG1 genotox = qHTS screen for small molecules that induce genotoxicity in human embryonic kidney (HEK293T) cells expressing luciferase-tagged ELG1. HEK293T ELG1-luciferase reporter, luminescence, 16 h. Potency, µM (highest dose often 46 µM), hits mostly activators. 330,000 compounds, 1.3% hits. AID 504466, 2011; note: nearly all actives have a fitted effect of over 60% in size
#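 Cells (2,000/well) expressing the ELG1-luciferase fusion are dosed by pin tool and kept 16 hr at 37 °C, 5% CO2. Signal comes from ONE-Glo luciferase reagent after 30 min at room temperature.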
# Rab9 promoter act = qHTS Assay for Rab9 Promoter Activators; 320,000 compounds, 2.8% hits; Huh7 Rab9 promoter-luciferase reporter, luminescence, 24 h; Potency, µM (top dose mostly 9.22 µM), most hits filed as activators; AID 485297, 2010; note: nearly all actives have a fitted effect of over 60% in size
#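 Huh7 cells stably carrying Rab9 promoter–luciferase reporter, plated 1500 cells/well, compound added after 2 h and incubated 24 h at 37 °C; luciferase luminescence then read after 10 min with detection reagent.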
# SMN2 splice enh = qHTS Assay for Enhancers of SMN2 Splice Variant Expression. HEK293 SMN2-luciferase splicing reporter, luminescence, 30-36 h. Potency, µM (titrated, usually from 46.1 µM), hits mostly activators. 210,000 compounds, 2.8% hits. AID 1458, 2008; note: nearly all actives have a fitted effect of over 55% in size
#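 HEK293 cells carry an SMN2 […]–luciferase reporter in which exon 7 inclusion puts luciferase in frame. Cells were plated 10-12 h before compound addition, then incubated 30-36 h at 37C. ONE-Glo luminescence was read; sodium butyrate at 4.5 mM final served as control.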
# KinaseGlo FLuc = Counterscreen for Luciferase (Kinase-Glo TM) Inhibition. Luciferin 4-monooxygenase (Photuris pensylvanica), Q27757. Kinase-Glo luciferase, ATP luminescence, 8 min. Potency, µM (doses to about 38.3 µM), most hits filed as inhibitors. 200,000 compounds, 0.28% hits; note: nearly all actives have a fitted effect of over 60% in size
#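 Compound is pinned into ATP-containing buffer (10 uM ATP, imidazole pH 7.2, 7 mM MgCl2). Kinase-Glo luciferase reagent is then added. Light output is recorded following an 8-min room-temperature incubation.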
# FLuc modulator = qHTS profiling assay for firefly luciferase inhibitor/activator using purifed enzyme and Km concentrations of substrates (counterscreen for miR-21 project). Luciferin 4-monooxygenase (Photinus pyralis), P08659. purified FLuc, Km substrates, luminescence inhibition. Potency, µM (series often up to 57.5 µM), hits mostly inhibitors. 360,000 compounds, 6.9% hits; note: nearly all actives have a fitted effect of over 55% in size
# Target sequence (P08659 whole entry, looked up): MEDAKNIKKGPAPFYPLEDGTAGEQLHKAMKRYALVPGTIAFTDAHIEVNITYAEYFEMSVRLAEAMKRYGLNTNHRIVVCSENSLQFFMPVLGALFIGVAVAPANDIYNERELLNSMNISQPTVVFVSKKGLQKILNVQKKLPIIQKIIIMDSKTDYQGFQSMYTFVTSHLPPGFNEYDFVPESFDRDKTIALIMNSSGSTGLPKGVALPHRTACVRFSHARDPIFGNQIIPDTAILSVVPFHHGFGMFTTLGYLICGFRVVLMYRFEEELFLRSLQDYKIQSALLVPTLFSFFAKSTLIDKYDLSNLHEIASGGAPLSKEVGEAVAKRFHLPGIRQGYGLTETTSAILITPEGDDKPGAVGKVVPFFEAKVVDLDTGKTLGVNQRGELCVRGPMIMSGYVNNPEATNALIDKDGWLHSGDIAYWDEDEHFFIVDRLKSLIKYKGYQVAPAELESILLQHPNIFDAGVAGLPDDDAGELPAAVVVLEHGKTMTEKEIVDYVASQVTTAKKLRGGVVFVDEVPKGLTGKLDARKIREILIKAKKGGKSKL
#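 Purified P. pyralis luciferase (10nM final) with 10uM D-luciferin and 10uM ATP (Km levels) in 50mM Tris acetate pH 7.5, 10mM Mg acetate, 0.01% Tween-20, 0.05% BSA; qHTS 6-point titration, ~60 µM downward; luminescence read.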
# NPC1 promoter act = qHTS Assay for NPC1 Promoter Activators; Huh7 NPC1 promoter luciferase reporter, 24 h; Potency, µM (titrated, usually from 9.22 µM), actives largely listed as activators; 320,000 compounds, 2.4% hits; note: nearly all actives have a fitted effect of over 60% in size
#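 Quantitative HTS used a cell-based reporter: Huh7 cells stably bearing the NPC1 promoter upstream of luciferase were treated with compounds for 24 h, and promoter activation was read as luminescence.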
# A number is an active result; . = inactive; ? = inconclusive; / = no result given; [ ] = dose if it differs, or a comment. This is a sample that favours compounds with a hit; in the whole collection about 7.4% have one here. Calls come from the whole dose curve; as a rule, active = well fitted curve in the direction sought with a large enough effect; inconclusive = small, poorly fitted or top-dose-only effect, or another doubt; inactive = no such curve, though single readings can be large; an effect the other way counts as inactive or inconclusive.
SMILES,ELG1 genotox,Rab9 promoter act,SMN2 splice enh,KinaseGlo FLuc,FLuc modulator,NPC1 promoter act
N#CCCN(NC1=NS(=O)(=O)c2ccccc21)C(=O)c1ccccc1Br,.,.[1.84 µM],/,/,.,.
O=C(CN1CCCc2ccccc21)N/N=C/c1ccc(O)cc1O,21µM,.,.,.,15µM,.
CN(C)/C=C/C(=O)c1ccc(Cl)s1,?,.,.,.,.,.
COc1ccc(NC(=O)c2cc3c(-c4ccc(OC)c(OC)c4)nn(C)c3s2)cc1OC,.,.,.,.,11µM,.
O=C(Nc1cccnc1)c1ccc(Br)s1,.,.,.,.,.[2.3 µM],.
CSc1cccc(NC(=O)Nc2ccccc2)c1,?,.,?,.,13µM,.
O=C1NCCN/C1=C\C(=O)c1ccc(Cl)cc1,?,3.55µM,/,/,10.7µM,1.58µM
O=Cc1cccc(OC(=O)c2ccc(Cl)cc2Cl)c1,11.6µM,?,?,.,16.9µM,?
CCCN(C(=O)CSCC(=O)Nc1ccc(OC)cc1)c1c(N)n(Cc2ccccc2)c(=O)[nH]c1=O,.,.,/,/,.,.
Cc1cc2nn(-c3ccccc3)nc2cc1NC(=O)c1cccc2c(Cl)cccc12,/,/,.,/,.,/
C/C(=N\NC(=O)c1ccncc1)c1cccc(NC(=O)c2ccc(C(C)(C)C)cc2)c1,.,2µM,/,/,0.12µM,1.4µM
c1ccc(N2CCN(c3cnc4ccccc4n3)CC2)cc1,.,1.1µM,3.5µM,.,3.4µM,1.6µM
CCS(=O)(=O)N1CCC(c2nc(-c3ccc(C(F)(F)F)cc3)no2)CC1,.,.,.,.,.,.
C/C(=N\NC(=O)c1ccccc1O)c1cccc(NC(=O)c2ccccc2)c1,.,.,/,/,11µM,.
COc1ccc(OC)c(Nc2ncnc3c2cnn3-c2cccc(C)c2)c1,.,.,?,.,.,.
CCOc1ccc(-c2c(C(=O)N/N=C/c3c[nH]c4ccccc34)nnn2-c2nonc2N)cc1,.,.,/,/,.,.
Cc1ccc(Nc2nc(-c3ccc(O)c(O)c3)cs2)nc1,?,.,/,.,3.01µM,.
O=c1c2c(nc3cc(-c4ccc(F)cc4)[nH]n13)CCC2,18.4µM,3.16µM,7.08µM,?,8.49µM,2.51µM
S=C(N=Nc1ccccc1)NNc1ccccc1,.,.,?,.,19µM,.
O=C(NCCOc1ccccc1)c1ccc2c(c1)OCO2,?,0.28µM,2.5µM,.,0.76µM,0.28µM
O=C(Nc1ccc2c(c1)CCCN2C(=O)c1ccccc1)c1ccccc1Br,.,.,/,/,?,.
COc1ccc(/C=C/C(=O)c2cccs2)cc1OC,/,/,/,.,/,/
COc1cccc(C(=O)Nc2ccc(N3CCN(S(C)(=O)=O)CC3)cc2)c1,.,.,.,.,.,.
COc1ccc(Oc2nc3c(c(=O)n(C)c(=O)n3C)n2Cc2ccc(Cl)cc2Cl)cc1,/,/,/,/,.,/
CCOc1ccc(NS(=O)(=O)c2ccc(NC(=O)N3CCCC3)cc2)cc1,/,/,/,/,.,/
SMILES,ELG1 genotox,Rab9 promoter act,SMN2 splice enh,KinaseGlo FLuc,FLuc modulator,NPC1 promoter act
COc1ccc(-c2noc3c2-c2nc(-c4ccc(Cl)cc4)sc2CC3)cc1,.,.,/,/,.,.
O=C(c1cnn(-c2ccccc2)c1-n1cccc1)N1CCN(C2CCCCC2)CC1,.,.,/,/,.,.
CCOCC(=O)Nc1ccc(OCc2ccccc2)cc1,?,?,?,.,16.9µM,.
CCOc1cccc(/C=N/NC(=O)c2cc(C3CC3)[nH]n2)c1O,?,.,/,/,12µM,.
N#C/C(=C(/O)COc1ccccc1)c1nc2ccccc2s1,.,.,.,.,19µM,.
NS(=O)(=O)c1ccc(NC(=O)/C=C/c2ccccc2[N+](=O)[O-])cc1,.,.,.,.,.,.
NS(=O)(=O)c1ccc(N/N=C/C=C/c2ccccc2[N+](=O)[O-])cc1,?,?,/,/,17µM,?
CC1(C)C(=O)N(CC(=O)Nc2ccc(OC(F)(F)F)cc2)c2ccccc21,/,/,/,/,.,/
O=c1oc2ccccc2c(O)c1/C=N/c1ncccn1,.,.,.,?,?,.
CC(=O)Nc1cc(C)nn1-c1nc2ccccc2s1,?,.,.,.,?,.
Cc1c(NC(=O)Nc2ccc3c(c2)OCO3)cccc1[N+](=O)[O-],.,?,/,/,?,3.16µM
O=C(Nc1ccc2c(c1)OCO2)C(=O)c1c[nH]c2ccccc12,1.8µM,0.71µM,/,/,0.67µM,0.4µM
CCc1cc(C(=O)Nc2ccc(C)cc2Br)cs1,?,?,16µM,.,5.4µM,.
O=C(Nc1ccccc1Cl)OC1CCCCC1,.,.,/,/,24µM,.
O=C1CCN(Cc2ccccc2)C=C1c1ccc(Br)cc1,.,/,/,/,/,/
COc1ccc(/C=N/Nc2ccccn2)cc1O,?,?,/,/,6.7µM,?
CC(=O)Nc1cccc(N(C)S(C)(=O)=O)c1,.,.,.,.,.,.
CC(=O)c1c(C)[nH]c(C(=O)N(C)C(c2ccccc2)c2ccccc2)c1C,.,.,.,.,.,.
O=C(N/N=C/C1CC=CCC1)c1ccc(Cl)cc1O (stereo not drawn),.,.,.,.,19µM,.
Cc1cccc(S(=O)(=O)c2cn(Cc3ccc(F)cc3)c3cc(N4CCCCC4)c(F)cc3c2=O)c1,/,/,/,/,.,/
Clc1ccc2[nH]cc(-c3nnnn3-c3ccccc3)c2c1,.,.,.,.,24µM,.
C/C(=N/NC(=O)c1ccc(Cn2cccn2)o1)c1cccc(NC(=O)c2ccncc2)c1,.,.,/,/,?,.
CCc1sc(C(=O)Nc2cccnc2)cc1Br,?,?,/,/,11µM,?
O=C(O)c1cc(S(=O)(=O)O)cc(Nc2c3ccccc3nc3ccccc23)c1O,.,.,/,/,8.49µM,.
Cc1cc(NC(=O)c2ccccc2C)ccc1NC(=O)c1ccccc1Cl,.,.,/,/,?,.
COc1cccc(CNC(=O)c2ccc(C3SCCS3)cc2)c1,.,.,/,/,16.9µM,.
Cc1cccc(NC(=O)CN(CC2CCCO2)C(=O)c2oc3ccccc3c2C)c1C (stereo not drawn),.,.,/,/,.,.
COc1ccc(O)c(/C=N/NC(=S)Nc2cccnc2)c1,.,.,.,.,9.53µM,.
c1ccc(Nc2nc(N3CCCCC3)nc(N3CCCCC3)n2)cc1,.,.,.,.,.,.
Cc1cc(OC(C)C(=O)N/N=C/CC(C)c2ccccc2)ccc1Cl (stereo not drawn),.,.,.,.,.,.
